{"source": "PubChem BioAssay", "note": "Unmarked numbers belong to inactive results. The rule behind the calls is not given here."}
{"test_system": "Aerobactin synthetase IucA (Klebsiella pneumoniae hvKP1)", "assay": "IucA enzyme inhibition, primary screen, biochemical, Spectrum library (AID 1346200);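 note: 100% = wells without compound and 0% = wells lacking enzyme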", "conditions": "malachite green pyrophosphate, A620, at 8 µM, hits give low values", "units": {"activity remaining": "%"}}
{"smiles": "C[C@]12CC[C@H](O)CC1=CCC1C2CC[C@]2(C)C(=O)CCC12", "note": "(some centres undefined)", "activity remaining": 103}
{"smiles": "COc1cc2nc(N(C)CCCNC(=O)C3CCCO3)nc(N)c2cc1OC", "note": "(centres undefined)", "activity remaining": 120}
{"smiles": "O=c1[nH]c(=O)n(C2C[C@@H](O)[C@@H](CO)O2)cc1F", "note": "(some centres undefined)", "activity remaining": 120}
{"smiles": "CCCCOC(=O)c1ccc(N)cc1", "activity remaining": 85.9}
{"smiles": "CCCc1nn(C)c2c(=O)[nH]c(-c3cc(S(=O)(=O)N4CCN(C)CC4)ccc3OCC)nc12", "activity remaining": 97}
{"smiles": "NC(N)=NCCN1CCCCCCC1", "activity remaining": 104}
{"smiles": "C[C@]12CCc3occc3C1CC[C@@]13C[C@@H](CCC12)[C@@](O)(CO)C3", "note": "(some centres undefined)", "activity remaining": 93.4}
{"smiles": "CCOC(=O)c1ccc(N)cc1", "activity remaining": 113}
{"smiles": "CC(CN(C)C)CN1c2ccccc2Sc2ccccc21", "note": "(centres undefined)", "activity remaining": 101}
{"smiles": "CC(=O)Nc1ccc(S(=O)(=O)c2ccc(NC(C)=O)cc2)cc1", "activity remaining": 110}
{"smiles": "CC(=O)OCC(=O)[C@@]1(O)CCC2C3CC[C@@H]4C[C@H](O)CC[C@]4(C)C3C(=O)C[C@@]21C", "note": "(some centres undefined)", "activity remaining": 97.5}
{"smiles": "COC1CC(O[C@H]2CC[C@]3(C=O)C4CC[C@]5(C)C(C6=CC(=O)OC6)CC[C@]5(O)C4CC[C@]3(O)C2)OC(C)C1O", "note": "(some centres undefined)", "activity remaining": 117}
{"smiles": "COc1cc(O)cc(OC)c1OC", "activity remaining": 104}
{"smiles": "COC(=O)/C(=C1\\OC(=O)C(c2ccccc2)C1=O)c1ccccc1", "note": "(centres undefined)", "activity remaining": 106}
{"smiles": "COc1cccc2c1CCC1CC(=O)CC[C@]21C", "note": "(some centres undefined)", "activity remaining": 119}
{"smiles": "CC1(C)O[C@@H]2CC3C4C[C@H](F)C5=CC(=O)C=CC5(C)C4C(O)CC3(C)[C@]2(C(=O)CO)O1", "note": "(some centres undefined)", "activity remaining": 111}
{"smiles": "CC1(C)O[C@@H]2CC3C4C[C@H](F)C5=CC(=O)CC[C@]5(C)C4[C@@H](O)C[C@]3(C)[C@]2(C(=O)CO)O1", "note": "(some centres undefined)", "activity remaining": 118}
{"smiles": "Cc1ccc(C(=O)c2ccc(CC(=O)O)n2C)cc1", "activity remaining": 120}
{"smiles": "CC(C)CCCC(C)[C@H]1CCC2C3CC=C4C[C@@H](O)CC[C@]4(C)C3CC[C@@]21C", "note": "(some centres undefined)", "activity remaining": 117}
{"smiles": "CCOC(=O)c1c(C)cc(O)c(C=O)c1O", "activity remaining": 97.7}
{"smiles": "C[C@@H]1O[C@@H](OC[C@H]2OC(Oc3c(-c4ccc(OCCO)c(OCCO)c4)oc4cc(OCCO)cc(O)c4c3=O)[C@H](O)[C@@H](O)[C@@H]2O)[C@H](O)[C@H](O)[C@H]1O", "note": "(some centres undefined)", "activity remaining": 121}
{"smiles": "CN1CCOC(c2ccccc2)c2ccccc2C1", "note": "(centres undefined)", "activity remaining": 110}
{"smiles": "O=C1[O][Bi][O]c2ccccc21", "activity remaining": 107}
{"smiles": "C=C1CC[C@H](O)C/C1=C/C=C1\\CCC[C@]2(C)C([C@H](C)/C=C/[C@H](C)C(C)C)CC[C@@H]12", "note": "(some centres undefined)", "activity remaining": 107}
{"smiles": "O=c1oc2c(O)c(O)cc3c(=O)oc4c(O)c(O)cc1c4c23", "activity remaining": 91.8}
{"smiles": "O[C@H]1[C@H](O)[C@@H](O)C2OC[C@H]1O2", "activity remaining": 119}
{"smiles": "CCN(CC)C(=O)c1cccc(C)c1", "activity remaining": 112}
{"smiles": "N[C@@H](CCC(=O)N[C@@H](CS)C(=O)NCC(=O)O)C(=O)O", "activity remaining": 101}
{"smiles": "CC(=O)O[C@]1(C)CC[C@@]23CC1C(C)(C)[C@@H]2CC[C@H]3C", "activity remaining": 102}
{"smiles": "CO[C@H]1CC(O[C@@H]2/C(C)=C/C[C@@H]3C[C@@H](C[C@]4(CC[C@H](C)[C@@H](C5CCCCC5)O4)O3)OC(=O)[C@@H]3C=C(C)/C(=N/O)[C@H]4OC/C(=C\\C=C\\[C@@H]2C)[C@]43O)O[C@@H](C)C1O", "note": "(some centres undefined)", "activity remaining": 119}
{"smiles": "CC1(C)CC[C@]2(C(=O)O)CC[C@]3(C)C(=CCC4[C@@]5(C)CC[C@H](O)[C@@](C)(CO)C5CC[C@]43C)C2C1", "note": "(some centres undefined)", "activity remaining": 97.3}
{"smiles": "CC12CCC3C(CC3(C)C)C(C)(CCC1=O)O2", "note": "(centres undefined)", "activity remaining": 119}
{"smiles": "O=C1CN(/N=C/c2ccc([N+](=O)[O-])o2)C(=O)N1", "activity remaining": 78.3}
{"smiles": "COC(=O)c1c(OC)cc2c(c1C)Oc1c(Cl)c(O)c(Cl)c(C)c1C(=O)O2", "activity remaining": 116}
{"smiles": "C[C@H]1[C@H]2CCC3C4CC=C5C[C@@H](N(C)C)CC[C@]5(C)C4CC[C@@]32CN1C", "note": "(some centres undefined)", "activity remaining": 119}
{"smiles": "CC[C@@]1(O)C(=O)OCc2c1cc1n(c2=O)Cc2cc3cc(O)ccc3nc2-1", "activity remaining": 117}
{"smiles": "C[C@]12CCC(=O)C=C1CCC1C2C(=O)C[C@@]2(C)C1CC[C@]2(O)C(=O)CO", "note": "(some centres undefined)", "activity remaining": 111}
{"smiles": "CCCCCCCCCCCCCCCCCCOCC(O)CO", "note": "(centres undefined)", "activity remaining": 104}
{"smiles": "CC(=O)OCC(=O)[C@@]1(O)[C@H](OC(C)=O)CC2C3CCC4=CC(=O)C=C[C@]4(C)[C@@]3(F)[C@@H](O)C[C@@]21C", "note": "(some centres undefined)", "activity remaining": 120}
